Drawing on a collection of fitness landscapes (doi:10.1126/science.1257360), this text covers enrichment ratio for 158 variants.

To fix the notation:
B1: PhoQ; a variant is named by its letters at X, in order, P23837 (parent)
chain: MKKLLRLFFPLSLRVRFLLATAAVVLVLSLAYGMVALIGYSVSFDKTTFRLLRGESNLFYTLAKWENNKLHVELPENIDKQSPTMTLIYDENGQLLWAQRDVPWLMKMIQPDWLKSNGFHEIEADVNDTSLLLSGDHSIQQQLQEVREDDDDAEMTHSVAVNVYPATSRMPKLTIVVVDTIPVELKSSYMVWSWFIYVLSANLLLVIPLLWVAAWWSLRPIEALAKEVRELEEHNRELLNPATTRELTSLVRNLNRLLKSERERYDKYRTTLTDLTHSLKTPLXXLQXXLRSLRSEKMSVSDAEPVMLEQISRISQQIGYYLHRASMRGGTLLSRELHPVAPLLDNLTSALNKVYQRKGVNISLDISPEISFVGEQNDFVEVMGNVLDNACKYCLEFVEISARQTDEHLYIVVEDDGPGIPLSKREVIFDRGQRVDTLRPGQGVGLAVAREITEQYEGKIVAGESMLGGARMEVIFGRQHSAPKDE

The full ranking holds about 140,000 sequences; the median of “enrichment ratio after two sorts for PhoP signalling” is about 0, and the highest 2% start at about 11. The list comes from a sample in which the highest values are over-represented; it also holds similar and randomly drawn sequences. Bounds are passed on as bounds.

Variants of B1 are the subject of the experiment. In words: enrichment ratio after two sorts for PhoP signalling (ratio (wild type AVST 3.29)); higher = more functional. To be noted: with PhoP (E. coli).
As to TMFF, the enrichment ratio was no more than 0.25.

Turning to ATSQ, the enrichment ratio came to 11.6.

Take ATSK: the enrichment ratio was 4.37.

Take GTSQ: the enrichment ratio turned out to be 5.69.

On to WISQ, for which the enrichment ratio is no more than 0.25.

VHSQ: the enrichment ratio was no more than 0.25.

Regarding AISQ, the enrichment ratio came out at 15.6.

As for GRRA, the enrichment ratio was no more than 0.25.

As for KANK, the enrichment ratio is no more than 0.25.

With LHPY, the enrichment ratio was no more than 0.25.

YEKR: the enrichment ratio is no more than 0.25.

Consider IVLL, for which the enrichment ratio came to 1.17.

Regarding NSSV, the enrichment ratio was no more than 0.25.

Take SGWR: the enrichment ratio was no more than 0.25.

With SRSV, the enrichment ratio was no more than 0.25.

Turning to TSSV, the enrichment ratio was found to be 20.

SQSV: the enrichment ratio came to 11.9.

In the case of KSTA, the enrichment ratio is no more than 0.25.

SPTA: the enrichment ratio was no more than 0.25.

As for SGSV, the enrichment ratio turned out to be 12.1.

As to KSSV, the enrichment ratio is no more than 0.25.

For the variant SGDW, the enrichment ratio was no more than 0.25.

As to TVTA, the enrichment ratio was determined as 19.9.

For the variant SDSV, the enrichment ratio came to 5.55.

Regarding VCWY, the enrichment ratio was no more than 0.25.

Take PCPR: the enrichment ratio was no more than 0.25.

Regarding KLGA, the enrichment ratio is no more than 0.25.

For AKGF, the enrichment ratio was no more than 0.25.

As to EKFN, the enrichment ratio is no more than 0.25.

Consider AGVG, for which the enrichment ratio is 1.3.

In the case of IANT, the enrichment ratio was no more than 0.25.

As to DDSV, the enrichment ratio is no more than 0.25.

Regarding SCSV, the enrichment ratio was determined as 9.38.

In the case of TLSV, the enrichment ratio was determined as 16.7.

For SISV, the enrichment ratio stood at 11.6.

Regarding LLSV, the enrichment ratio is no more than 0.25.

Consider SLSV, for which the enrichment ratio is 7.73.

In the case of SESV, the enrichment ratio was determined as 16.9.

For the variant NVSV, the enrichment ratio is no more than 0.25.

LASV: the enrichment ratio was no more than 0.25.

On to TQSV, for which the enrichment ratio is 20.7.

For the variant KYSV, the enrichment ratio is no more than 0.25.

As to VLSV, the enrichment ratio is no more than 0.25.

On to EDTD, for which the enrichment ratio is no more than 0.25.

As for RDHH, the enrichment ratio was no more than 0.25.

Take GWHV: the enrichment ratio was no more than 0.25.

With YFPW, the enrichment ratio was no more than 0.25.

For LVPS, the enrichment ratio is no more than 0.25.

Consider NTCA, for which the enrichment ratio was no more than 0.25.

As for HTEF, the enrichment ratio is no more than 0.25.

Regarding LAEC, the enrichment ratio is no more than 0.25.

As for IDHP, the enrichment ratio is no more than 0.25.

As to WPTS, the enrichment ratio was no more than 0.25.

For the variant SPSV, the enrichment ratio is no more than 0.25.

With TVSV, the enrichment ratio came to 14.9.

Turning to DMSV, the enrichment ratio was no more than 0.25.

TASV: the enrichment ratio was found to be 17.9.

On to HCSV, for which the enrichment ratio was no more than 0.25.

Turning to KASV, the enrichment ratio was no more than 0.25.

Turning to TMSV, the enrichment ratio is 16.5.

Turning to WPTA, the enrichment ratio is 14.3.

In the case of WPTD, the enrichment ratio was no more than 0.25.

As to KMSV, the enrichment ratio was no more than 0.25.

As to NASV, the enrichment ratio was no more than 0.25.

As to VEEC, the enrichment ratio is no more than 0.25.

Regarding ITEG, the enrichment ratio turned out to be 0.328.

With RMAH, the enrichment ratio was no more than 0.25.

Take NGEP: the enrichment ratio is no more than 0.25.

As for ATVR, the enrichment ratio stood at 4.36.

For the variant QILH, the enrichment ratio is no more than 0.25.

Consider MNDG, for which the enrichment ratio was no more than 0.25.

Consider GVPD, for which the enrichment ratio is no more than 0.25.

Turning to VQKT, the enrichment ratio was no more than 0.25.

RQKC: the enrichment ratio was no more than 0.25.

For the variant HSFA, the enrichment ratio is no more than 0.25.

Turning to ICYS, the enrichment ratio is no more than 0.25.

Turning to FLCS, the enrichment ratio was no more than 0.25.

For TMVF, the enrichment ratio is no more than 0.25.

Regarding ASMC, the enrichment ratio stood at 12.1.

As for HFMC, the enrichment ratio was no more than 0.25.

Take HRMC: the enrichment ratio was no more than 0.25.

As for ATMC, the enrichment ratio came out at 11.2.

For HIMC, the enrichment ratio worked out at 48.5.

For the variant HKMC, the enrichment ratio is no more than 0.25.

As for NSMC, the enrichment ratio is no more than 0.25.

For PTMC, the enrichment ratio was no more than 0.25.

Consider TKMC, for which the enrichment ratio was 77.6.

As to RGMC, the enrichment ratio was no more than 0.25.

As to TGMC, the enrichment ratio came to 31.9.

As to GGMC, the enrichment ratio is no more than 0.25.

Regarding AARL, the enrichment ratio is no more than 0.25.

For DMIF, the enrichment ratio was no more than 0.25.

On to PFMC, for which the enrichment ratio was no more than 0.25.

With HGMC, the enrichment ratio was 13.3.

In the case of TRMC, the enrichment ratio was determined as 2.53.

For the variant TFMC, the enrichment ratio stood at 16.5.

Regarding FSMC, the enrichment ratio stood at 16.1.

Turning to SGFC, the enrichment ratio was no more than 0.25.

As for TIMC, the enrichment ratio amounted to 9.

Take KFMC: the enrichment ratio was no more than 0.25.

For the variant FCMC, the enrichment ratio is no more than 0.25.

As to SGMC, the enrichment ratio came to 12.8.

Consider KSMC, for which the enrichment ratio is no more than 0.25.

As for NGMC, the enrichment ratio is no more than 0.25.

Consider KDFY, for which the enrichment ratio was no more than 0.25.

Take EPYY: the enrichment ratio is no more than 0.25.

Regarding FDYI, the enrichment ratio was no more than 0.25.

In the case of QVCS, the enrichment ratio is no more than 0.25.

Turning to LEAV, the enrichment ratio is no more than 0.25.

REVC: the enrichment ratio was no more than 0.25.

Consider FGTK, for which the enrichment ratio was no more than 0.25.

Take RCMC: the enrichment ratio is no more than 0.25.

For TVMM, the enrichment ratio is 0.563.

Turning to AVMM, the enrichment ratio turned out to be 52.7.

On to ANRA, for which the enrichment ratio was no more than 0.25.

Turning to ANMM, the enrichment ratio was determined as 32.7.

With TKMM, the enrichment ratio came to 31.6.

In the case of HKMM, the enrichment ratio is no more than 0.25.

Take ANRM: the enrichment ratio is no more than 0.25.

MEMM: the enrichment ratio was 0.38.

On to ACMM, for which the enrichment ratio turned out to be 14.1.

Regarding FVMM, the enrichment ratio was determined as 8.76.

Turning to HPRS, the enrichment ratio is no more than 0.25.

As for SFMM, the enrichment ratio was determined as 0.454.

As to EPTF, the enrichment ratio is no more than 0.25.

As for ATNR, the enrichment ratio was no more than 0.25.

FVFQ: the enrichment ratio is no more than 0.25.

As for DMFY, the enrichment ratio was no more than 0.25.

With NDFH, the enrichment ratio is no more than 0.25.

For the variant YEAF, the enrichment ratio is no more than 0.25.

In the case of WSCA, the enrichment ratio was no more than 0.25.

Take AYMM: the enrichment ratio was no more than 0.25.

With APMM, the enrichment ratio is no more than 0.25.

For the variant AKMM, the enrichment ratio came to 30.4.

VRMM: the enrichment ratio was no more than 0.25.

Regarding ADMM, the enrichment ratio was no more than 0.25.

On to AAMM, for which the enrichment ratio stood at 13.

Turning to AIMM, the enrichment ratio turned out to be 35.5.

For AHMM, the enrichment ratio is no more than 0.25.

For ASMM, the enrichment ratio was determined as 41.3.

As for ARMM, the enrichment ratio came to 5.29.

As to AAPM, the enrichment ratio stood at 4.08.

In the case of IEAL, the enrichment ratio was no more than 0.25.

For the variant NQSL, the enrichment ratio was no more than 0.25.

As for PQWK, the enrichment ratio was no more than 0.25.

Regarding SKWQ, the enrichment ratio is no more than 0.25.

On to KCME, for which the enrichment ratio is no more than 0.25.

As for KSSH, the enrichment ratio was no more than 0.25.

As to SPSH, the enrichment ratio was no more than 0.25.

For the variant PVME, the enrichment ratio is no more than 0.25.

TVCI: the enrichment ratio worked out at 0.444.

With TSKH, the enrichment ratio is no more than 0.25.

In the case of TVCE, the enrichment ratio worked out at 13.5.

For TVHE, the enrichment ratio was no more than 0.25.

Take HCSH: the enrichment ratio is no more than 0.25.

Turning to TVSH, the enrichment ratio amounted to 15.9.

For the variant TVME, the enrichment ratio is 11.7.

Regarding TSSH, the enrichment ratio worked out at 11.3.
